How the values were obtained:
[1] = target: RAC-alpha serine/threonine-protein kinase (Homo sapiens) (UniProt P31749); details: at 0.1 µM
[2] = target: RAC-alpha serine/threonine-protein kinase (Homo sapiens) (UniProt P31749); details: at 1 µM
[3] = target: RAC-beta serine/threonine-protein kinase (Homo sapiens) (UniProt P31751); details: at 0.1 µM
[4] = target: RAC-beta serine/threonine-protein kinase (Homo sapiens) (UniProt P31751); details: at 1 µM
[5] = target: RAC-gamma serine/threonine-protein kinase (Homo sapiens) (UniProt Q9Y243); details: at 0.1 µM
RAC-gamma serine/threonine-protein kinase (Homo sapiens), sequence (Q9Y243 whole entry): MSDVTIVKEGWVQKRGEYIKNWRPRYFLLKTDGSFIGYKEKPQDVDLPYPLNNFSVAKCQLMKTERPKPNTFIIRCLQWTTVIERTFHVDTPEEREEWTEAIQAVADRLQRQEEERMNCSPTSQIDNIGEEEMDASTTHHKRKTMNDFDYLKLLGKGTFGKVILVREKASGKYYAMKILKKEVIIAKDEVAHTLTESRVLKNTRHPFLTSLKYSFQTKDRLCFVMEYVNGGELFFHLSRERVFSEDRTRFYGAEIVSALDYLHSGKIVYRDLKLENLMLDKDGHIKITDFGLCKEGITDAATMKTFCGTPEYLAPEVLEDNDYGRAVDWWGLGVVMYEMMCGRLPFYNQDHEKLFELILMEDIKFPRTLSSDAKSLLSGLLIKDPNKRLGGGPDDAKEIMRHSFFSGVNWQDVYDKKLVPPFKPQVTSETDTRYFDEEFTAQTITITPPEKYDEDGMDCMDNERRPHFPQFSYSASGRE

[6] = target: RAC-gamma serine/threonine-protein kinase (Homo sapiens) (UniProt Q9Y243); details: at 1 µM
[7] = target: G protein-coupled receptor kinase 6 (Homo sapiens) (UniProt P43250); details: at 0.1 µM
G protein-coupled receptor kinase 6 (Homo sapiens), sequence (P43250 whole entry, looked up): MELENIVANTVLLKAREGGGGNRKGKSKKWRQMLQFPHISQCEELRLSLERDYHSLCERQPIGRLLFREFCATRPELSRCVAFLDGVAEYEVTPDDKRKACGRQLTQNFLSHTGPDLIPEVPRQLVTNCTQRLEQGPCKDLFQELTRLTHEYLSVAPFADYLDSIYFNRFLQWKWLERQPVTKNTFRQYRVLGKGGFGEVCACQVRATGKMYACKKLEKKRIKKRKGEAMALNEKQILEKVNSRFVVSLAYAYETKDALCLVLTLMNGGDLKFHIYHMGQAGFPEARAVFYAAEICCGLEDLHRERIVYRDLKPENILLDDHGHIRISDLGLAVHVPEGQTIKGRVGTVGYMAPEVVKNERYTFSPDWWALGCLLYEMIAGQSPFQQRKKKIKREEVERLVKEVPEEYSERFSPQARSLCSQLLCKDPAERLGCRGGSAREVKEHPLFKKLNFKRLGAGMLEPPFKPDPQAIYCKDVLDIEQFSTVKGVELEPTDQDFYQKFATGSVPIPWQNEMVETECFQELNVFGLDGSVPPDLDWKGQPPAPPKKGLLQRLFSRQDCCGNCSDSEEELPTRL

[8] = target: G protein-coupled receptor kinase 6 (Homo sapiens) (UniProt P43250); details: at 1 µM
[9] = target: T1, Rhodopsin kinase GRK7 (Homo sapiens) (UniProt Q8WTQ7); details: at 0.1 µM
T1 sequence (whole entry): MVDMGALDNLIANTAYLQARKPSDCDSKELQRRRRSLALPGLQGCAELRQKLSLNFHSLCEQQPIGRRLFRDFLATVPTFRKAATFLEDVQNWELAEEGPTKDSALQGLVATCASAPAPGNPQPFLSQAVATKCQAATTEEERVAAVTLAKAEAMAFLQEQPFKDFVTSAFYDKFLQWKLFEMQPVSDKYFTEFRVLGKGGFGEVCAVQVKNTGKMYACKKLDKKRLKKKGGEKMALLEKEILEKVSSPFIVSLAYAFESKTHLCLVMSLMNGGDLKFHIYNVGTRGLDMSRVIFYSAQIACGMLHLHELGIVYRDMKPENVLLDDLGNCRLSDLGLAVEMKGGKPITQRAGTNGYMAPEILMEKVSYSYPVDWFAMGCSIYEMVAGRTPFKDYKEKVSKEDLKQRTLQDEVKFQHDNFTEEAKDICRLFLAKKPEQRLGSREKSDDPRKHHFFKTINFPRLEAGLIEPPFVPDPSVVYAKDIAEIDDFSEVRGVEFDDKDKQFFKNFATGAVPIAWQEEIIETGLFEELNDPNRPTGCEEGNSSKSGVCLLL

[10] = target: T1, Rhodopsin kinase GRK7 (Homo sapiens); details: at 1 µM
[11] = target: Serine/threonine-protein kinase MRCK alpha (Homo sapiens) (UniProt Q5VT25); details: at 0.1 µM
[12] = target: Serine/threonine-protein kinase MRCK alpha (Homo sapiens) (UniProt Q5VT25); details: at 1 µM
[13] = target: Serine/threonine-protein kinase MRCK beta (Homo sapiens) (UniProt Q9Y5S2); details: at 0.1 µM
[14] = target: Serine/threonine-protein kinase MRCK beta (Homo sapiens) (UniProt Q9Y5S2); details: at 1 µM
[15] = target: Ribosomal protein S6 kinase alpha-5 (Homo sapiens) (UniProt O75582); details: at 0.1 µM
Ribosomal protein S6 kinase alpha-5 (Homo sapiens), sequence (O75582 whole entry, looked up): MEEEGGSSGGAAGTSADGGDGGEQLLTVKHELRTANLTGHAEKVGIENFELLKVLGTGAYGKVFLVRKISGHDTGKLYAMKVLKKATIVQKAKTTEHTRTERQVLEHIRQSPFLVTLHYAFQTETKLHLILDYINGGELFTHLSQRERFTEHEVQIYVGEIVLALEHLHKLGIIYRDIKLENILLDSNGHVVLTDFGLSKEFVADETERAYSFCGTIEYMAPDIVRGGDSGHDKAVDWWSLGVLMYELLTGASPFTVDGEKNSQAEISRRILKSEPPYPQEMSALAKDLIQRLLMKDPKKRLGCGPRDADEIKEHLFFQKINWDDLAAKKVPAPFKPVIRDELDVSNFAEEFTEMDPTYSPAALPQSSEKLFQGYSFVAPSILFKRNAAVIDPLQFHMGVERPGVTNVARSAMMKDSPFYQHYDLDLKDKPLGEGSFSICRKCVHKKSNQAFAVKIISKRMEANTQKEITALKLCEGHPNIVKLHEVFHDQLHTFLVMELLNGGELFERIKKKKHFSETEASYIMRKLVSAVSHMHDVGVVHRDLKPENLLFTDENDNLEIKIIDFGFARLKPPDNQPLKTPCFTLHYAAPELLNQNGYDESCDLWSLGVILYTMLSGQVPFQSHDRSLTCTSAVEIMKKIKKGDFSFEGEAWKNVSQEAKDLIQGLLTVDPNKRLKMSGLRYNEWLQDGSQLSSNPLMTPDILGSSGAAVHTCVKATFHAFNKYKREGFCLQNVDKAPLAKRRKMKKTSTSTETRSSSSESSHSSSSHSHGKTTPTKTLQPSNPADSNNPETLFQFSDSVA

[16] = target: Ribosomal protein S6 kinase alpha-5 (Homo sapiens) (UniProt O75582); details: at 1 µM
[17] = target: Ribosomal protein S6 kinase alpha-4 (Homo sapiens) (UniProt O75676); details: at 0.1 µM
Ribosomal protein S6 kinase alpha-4 (Homo sapiens), sequence (O75676 whole entry, looked up): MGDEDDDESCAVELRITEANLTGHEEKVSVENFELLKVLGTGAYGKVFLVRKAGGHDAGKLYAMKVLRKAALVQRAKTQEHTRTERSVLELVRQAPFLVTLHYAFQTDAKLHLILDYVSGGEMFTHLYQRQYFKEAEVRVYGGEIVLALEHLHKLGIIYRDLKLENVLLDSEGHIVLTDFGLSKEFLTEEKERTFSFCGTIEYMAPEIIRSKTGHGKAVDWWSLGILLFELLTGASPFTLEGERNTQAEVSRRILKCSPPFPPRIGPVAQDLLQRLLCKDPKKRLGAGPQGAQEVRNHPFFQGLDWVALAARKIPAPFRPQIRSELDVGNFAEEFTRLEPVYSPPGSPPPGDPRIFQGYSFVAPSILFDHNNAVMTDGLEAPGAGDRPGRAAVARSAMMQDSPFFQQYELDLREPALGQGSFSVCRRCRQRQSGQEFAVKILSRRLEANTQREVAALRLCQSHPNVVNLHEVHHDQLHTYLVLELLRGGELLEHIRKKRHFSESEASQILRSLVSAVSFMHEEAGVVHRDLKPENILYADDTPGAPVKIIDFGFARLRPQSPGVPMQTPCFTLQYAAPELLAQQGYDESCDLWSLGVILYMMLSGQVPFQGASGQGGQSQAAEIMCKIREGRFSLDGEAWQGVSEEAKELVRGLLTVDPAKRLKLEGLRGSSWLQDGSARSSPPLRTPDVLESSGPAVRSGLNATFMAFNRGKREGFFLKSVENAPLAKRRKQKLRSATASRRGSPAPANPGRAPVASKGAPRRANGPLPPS

[18] = target: Ribosomal protein S6 kinase alpha-4 (Homo sapiens) (UniProt O75676); details: at 1 µM
[19] = target: Ribosomal protein S6 kinase beta-1 (Homo sapiens) (UniProt P23443); details: at 0.1 µM
Ribosomal protein S6 kinase beta-1 (Homo sapiens), sequence (P23443 whole entry, looked up): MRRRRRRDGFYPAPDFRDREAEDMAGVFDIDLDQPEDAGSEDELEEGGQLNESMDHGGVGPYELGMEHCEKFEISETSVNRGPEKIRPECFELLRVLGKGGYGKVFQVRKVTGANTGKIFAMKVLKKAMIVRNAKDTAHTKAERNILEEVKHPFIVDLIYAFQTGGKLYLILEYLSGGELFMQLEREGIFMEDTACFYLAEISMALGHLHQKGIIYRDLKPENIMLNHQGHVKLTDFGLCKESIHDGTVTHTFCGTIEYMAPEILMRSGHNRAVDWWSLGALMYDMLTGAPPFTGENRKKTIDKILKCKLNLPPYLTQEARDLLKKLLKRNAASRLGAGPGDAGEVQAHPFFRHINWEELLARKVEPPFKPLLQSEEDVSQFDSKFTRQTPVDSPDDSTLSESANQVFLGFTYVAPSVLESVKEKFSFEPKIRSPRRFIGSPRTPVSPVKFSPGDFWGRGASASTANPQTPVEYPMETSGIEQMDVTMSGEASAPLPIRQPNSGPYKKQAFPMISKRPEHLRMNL

[20] = target: Ribosomal protein S6 kinase beta-1 (Homo sapiens) (UniProt P23443); details: at 1 µM

RAC-beta serine/threonine-protein kinase (Homo sapiens), sequence (P31751 whole entry): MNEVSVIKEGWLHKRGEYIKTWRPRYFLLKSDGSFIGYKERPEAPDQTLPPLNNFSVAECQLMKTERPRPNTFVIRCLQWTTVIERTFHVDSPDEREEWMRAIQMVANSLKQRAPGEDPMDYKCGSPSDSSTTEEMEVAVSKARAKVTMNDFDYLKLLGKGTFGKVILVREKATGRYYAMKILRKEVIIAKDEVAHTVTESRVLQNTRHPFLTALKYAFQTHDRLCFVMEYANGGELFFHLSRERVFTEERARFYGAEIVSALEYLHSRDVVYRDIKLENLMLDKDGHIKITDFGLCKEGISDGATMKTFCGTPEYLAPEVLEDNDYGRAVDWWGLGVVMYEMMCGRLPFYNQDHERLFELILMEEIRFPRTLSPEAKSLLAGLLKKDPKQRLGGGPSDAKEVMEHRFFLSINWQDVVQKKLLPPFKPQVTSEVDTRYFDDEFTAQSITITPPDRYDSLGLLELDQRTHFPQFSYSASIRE
RAC-alpha serine/threonine-protein kinase (Homo sapiens), sequence (P31749 whole entry): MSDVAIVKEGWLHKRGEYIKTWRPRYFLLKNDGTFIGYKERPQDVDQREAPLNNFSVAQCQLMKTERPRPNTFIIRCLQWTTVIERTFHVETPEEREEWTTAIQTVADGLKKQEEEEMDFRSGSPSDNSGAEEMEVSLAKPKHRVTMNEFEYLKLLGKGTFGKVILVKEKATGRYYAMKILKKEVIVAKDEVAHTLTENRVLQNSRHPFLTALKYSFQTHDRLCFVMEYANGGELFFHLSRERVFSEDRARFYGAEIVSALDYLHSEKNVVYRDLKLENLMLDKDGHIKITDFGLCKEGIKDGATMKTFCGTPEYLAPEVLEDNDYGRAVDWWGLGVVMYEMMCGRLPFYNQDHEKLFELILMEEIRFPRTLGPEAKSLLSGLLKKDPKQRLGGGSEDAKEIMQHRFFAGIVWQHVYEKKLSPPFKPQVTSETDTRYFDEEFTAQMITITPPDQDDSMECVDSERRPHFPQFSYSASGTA

Row | Compound | inhibition [1] | inhibition [2] | inhibition [3] | inhibition [4] | inhibition [5] | inhibition [6] | inhibition [7] | inhibition [8] | inhibition [9] | inhibition [10] | inhibition [11] | inhibition [12] | inhibition [13] | inhibition [14] | inhibition [15] | inhibition [16] | inhibition [17] | inhibition [18] | inhibition [19] | inhibition [20]
1 | O=C1Nc2ccccc2/C1=C/Nc1ccc2[nH]c(=O)[nH]c2c1 | 0.44% | 0.45% | 1.75% | 2.21% | 1% | 1.86% | 8.17% | 23.7% | 4.17% | 15.9% | -0.3% | 1.93% | -0.63% | -1.04% | 3.99% | 5.92% | 3.86% | 16.6% | 2.55% | 11.1%
2 | COc1cc(/C=N/Nc2ncnc3c2cnn3C(C)C)ccc1O | -0.05% | -2.56% | 0.47% | -1.58% | 0.98% | -1.46% | 4.24% | 77.6% | 1.66% | 7.37% | 0% | 0.03% | 0.84% | 0.35% | 2.8% | 3.54% | 2.2% | 1.83% | 1.17% | 2.21%
3 | OCc1ccc(-c2nc(-c3ccccn3)c(-c3ccc4c(c3)OCO4)[nH]2)cc1 | 1.19% | 1.53% | 2.08% | 2.51% | 1.57% | 0.86% | 0.03% | 1.18% | 2.93% | -2.28% | 0.27% | -0.19% | 0.91% | 1.33% | 4.12% | 3.7% | 1.01% | 3.89% | 2.09% | 3.2%
4 | NS(=O)(=O)c1ccc(NC=C2C(=O)Nc3ccc4ncsc4c32)cc1 | 1.23% | -0.15% | 2.3% | 2.59% | 0.79% | 2.77% | 6.28% | 35.5% | 6.78% | 22.4% | 3.96% | 20.5% | 5.03% | 15.4% | 11% | 23.1% | 28.8% | 63.9% | 5.33% | 25.6%
5 | Cc1cc(O)cc(C)c1/C=C/c1cncc(C(=O)N(C)C)c1 | 0.52% | 0.6% | 2.14% | 0.78% | 1.44% | 1.3% | 3.76% | 0.05% | 0% | -6.95% | 0.02% | 0.32% | 0.83% | 1.36% | 2% | 4.09% | 1.39% | 2.46% | 0.39% | 3.03%
6 | Nc1nccc(C#Cc2cncnc2Nc2ccc(OCc3cccc(F)c3)c(Cl)c2)n1 | 1.34% | 0.92% | 1.52% | 1.54% | 2.87% | 1.85% | 1.35% | -4.58% | 4.51% | 1.2% | 0.06% | -0.95% | -0.16% | 2.38% | 4.15% | 4.83% | 1.39% | 4.41% | 1.09% | 1.35%
7 | CCS(=O)(=O)c1ccc(OC)c(Nc2nccc(N(C)c3ccc4c(C)n[nH]c4c3)n2)c1 | 1.44% | 1.19% | 1.01% | 2.53% | 0.55% | 2.78% | -0.58% | 1.67% | 9.6% | 1.83% | -4.24% | -2.48% | 0.97% | 0.83% | 4.1% | 1.28% | 2.02% | 0.35% | 0.02% | 1.3%
8 | ON=C1CCc2cc(-c3nc(C4CCNCC4)[nH]c3-c3ccncc3)ccc21 | 0.07% | -0.21% | 0.72% | -1.73% | -0.56% | 0.98% | 0.43% | -2.74% | -0.92% | 1.83% | 1.01% | 1.89% | -0.75% | 1.17% | -0.09% | -0.44% | -0.82% | 1.3% | 0.43% | -1.14%
9 | COc1ccc2ncnc(Nc3ccc(OCc4ccccc4)cc3)c2c1 | 0.35% | -0.14% | 0.26% | 0.34% | 0.84% | 1.52% | 1.69% | 5.27% | 2.31% | 6.57% | 0.54% | 2.68% | 0.54% | 0.8% | 1.25% | 0.63% | -3.48% | 1.47% | 1.08% | 0.96%
10 | NS(=O)(=O)c1cccc(-c2cc3ccncc3cc2OCc2ccccc2)c1 | 1.37% | 0.84% | 1.79% | 2.65% | 2.96% | 0.32% | 0.24% | 2.95% | 2.9% | 4.85% | 0.79% | -0.95% | 1.07% | 0.42% | 6.93% | 5.54% | 2.88% | 6.76% | 1.84% | 1.18%
11 | NS(=O)(=O)c1cccc(Nc2cc(-c3ccc(F)cc3)n[nH]2)c1 | 1.57% | 2.41% | 3.5% | 2.66% | 2.29% | 3.03% | 4.03% | 8.09% | 2.68% | 5.14% | -0.33% | 4.84% | -0.58% | 2.02% | 9.72% | 11.4% | 3.37% | 5.59% | 1.79% | 3.12%
12 | COc1cccc(-n2ncc3c(N/N=C/c4ccc(S(C)(=O)=O)cc4)ncnc32)c1 | -3.17% | -2.91% | -3.17% | -2.73% | -8.29% | -3.66% | 1.17% | -1.78% | -0.35% | 0.56% | -0.29% | -0.45% | 0.04% | 0.16% | -1.19% | -0.55% | 1.78% | 2.04% | 1.23% | 5.85%
13 | CN(C)CCCn1c(-c2nonc2N)nc2cnccc21 | 0.01% | 1.38% | 1.85% | 3.82% | 0.92% | 1.84% | 3.78% | 3.55% | 2.61% | 5.07% | 1.89% | 16.4% | 4.34% | 22.6% | 8.29% | 28.7% | 3.18% | 13.9% | 2.39% | 13.2%
14 | [O-][S+]1CCN(Cc2ccc(-c3ccc4ncnc(Nc5ccc(OCc6ccccc6)c(Cl)c5)c4c3)o2)CC1 | 0.1% | -0.3% | 0.29% | 1.29% | 0.15% | 2.06% | -0.03% | 1.12% | 7.76% | -2.22% | -2.24% | -0.57% | 0.47% | -0.33% | 1.47% | 1.03% | -0.52% | 0.11% | -1.26% | -0.16%

— ChEMBL document CHEMBL1961873, “Compounds: GSK PKIS; Assays: Nanosyn kinase panel” (2012)
